SMN2 splice up – SMN2 splice variant enhancement | 210,000 compounds, 2.8% hits | HEK293 SMN2-luciferase splicing reporter, luminescence, 30-36 h | AID 1458 | Potency, µM (series often up to 46.1 µM), hits mostly activators; note: nearly all actives have a fitted effect of over 55% in size
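HEK293 cells carry an SMN2 minigene-luciferase reporter in which exon 7 inclusion puts luciferase in frame. Cells were seeded at 2000 cells/well, attached for 10-12 hours, then exposed to compounds for 30-36 hours at 37C before ONE-Glo luminescence.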
FLuc counter – firefly luciferase modulation, counter-screen for miR-21 project; Potency, µM (highest dose often 57.5 µM), most hits filed as inhibitors; P08659; 360,000 compounds, 6.9% hits; AID 588342; purified FLuc, Km substrates, luminescence inhibition; note: nearly all actives have a fitted effect of over 55% in size
Target sequence (P08659 whole entry, looked up): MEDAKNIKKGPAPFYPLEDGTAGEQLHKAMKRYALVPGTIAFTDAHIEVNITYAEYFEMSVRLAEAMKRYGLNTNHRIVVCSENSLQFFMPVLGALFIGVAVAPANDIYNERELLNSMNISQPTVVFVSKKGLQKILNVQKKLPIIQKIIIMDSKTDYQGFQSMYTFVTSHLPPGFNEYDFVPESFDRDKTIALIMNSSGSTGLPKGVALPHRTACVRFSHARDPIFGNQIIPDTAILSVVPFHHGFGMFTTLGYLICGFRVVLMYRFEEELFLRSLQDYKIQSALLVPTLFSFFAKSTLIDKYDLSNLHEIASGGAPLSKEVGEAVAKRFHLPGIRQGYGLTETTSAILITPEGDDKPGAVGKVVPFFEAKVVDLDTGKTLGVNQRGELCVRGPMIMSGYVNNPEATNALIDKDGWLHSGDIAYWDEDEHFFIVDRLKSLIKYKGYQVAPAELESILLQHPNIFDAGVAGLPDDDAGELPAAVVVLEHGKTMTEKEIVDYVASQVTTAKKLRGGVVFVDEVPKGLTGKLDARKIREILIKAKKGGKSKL
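Biochemical qHTS of compounds, final roughly 60 µM downward over six points, against 10 nM purified firefly luciferase using Km concentrations of substrates (10 uM D-luciferin, 10 uM ATP) in Tris acetate pH 7.5 buffer; luminescence output.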
ELG1 genotoxic – inducers of genotoxicity in HEK293T ELG1-luciferase cells; HEK293T ELG1-luciferase reporter, luminescence, 16 h; Potency, µM (titrated, usually from 46 µM), actives largely listed as activators; 330,000 compounds, 1.3% hits; note: nearly all actives have a fitted effect of over 60% in size
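After overnight (16 hr) compound treatment at 37 °C, ELG1-luciferase HEK293T cells were lysed with ONE-Glo; luminescence quantified 30 min later at room temperature.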
Rab9 prom act – activates the Rab9 promoter; Huh7 Rab9 promoter-luciferase reporter, luminescence, 24 h; Potency, µM (series often up to 9.22 µM), usual class: activators; 320,000 compounds, 2.8% hits; AID 485297; note: nearly all actives have a fitted effect of over 60% in size
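Measured in stably transfected Huh7 cells bearing a Rab9 promoter–luciferase construct: 24 h compound treatment at 37 °C, followed by luminescence detection.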
NPC1 promoter act – NPC1 promoter activation; Huh7 NPC1 promoter luciferase reporter, 24 h; Potency, µM (highest dose often 9.22 µM), actives largely listed as activators; 320,000 compounds, 2.4% hits; AID 485313; note: nearly all actives have a fitted effect of over 60% in size
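Quantitative HTS used a cell-based reporter: Huh7 cells stably bearing the NPC1 promoter upstream of luciferase were treated with compounds for 24 h, and promoter activation was read as luminescence.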
ELG1 repair inh – blocks ELG1-dependent DNA repair in HEK293T cells; HEK293T ELG1-luciferase reporter, luminescence, 16 h; DNA damage induced by 5-fluorouridine; Potency, µM (series often up to 46.1 µM), actives largely listed as inhibitors; 330,000 compounds, 2.3% hits; AID 504467; note: nearly all actives have a fitted effect of over 55% in size
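Reporter activity after DNA damage by 5-fluorouridine is monitored. Compound-treated cells incubate 16 hr at 37 °C, then ONE-Glo is added for 30 min before luminescence reading.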
Hits are given with their value; - = inactive; ? = inconclusive; . = no result shown; [ ] = dose if it differs, or a comment. Only some compounds are listed: those with a hit (about 9.2% of all), similar ones and a draw of the others. Calls come from the whole dose curve; as a rule, active = well fitted curve in the direction sought with a large enough effect; inconclusive = small, poorly fitted or top-dose-only effect, or another doubt; inactive = no such curve, though single readings can be large; an effect the other way counts as inactive or inconclusive.

SMILES	SMN2 splice up	FLuc counter	ELG1 genotoxic	Rab9 prom act	NPC1 promoter act	ELG1 repair inh
CCN(CCCNC(=O)CN(C)S(=O)(=O)c1cccc2nsnc12)c1cccc(C)c1	-	-	-	-	-	?
Cc1cccn2c(=O)cc(COc3ccc(NC(=O)C(C)Oc4ccccc4)cc3)nc12 (stereo not given)	.	-	.	.	.	.
CCC(NC(=O)c1ccccc1NC(=O)c1ccc(OC)cc1)C(=O)N1CCCC1 (stereo not given)	?	17µM	-	-	-	?
N#C/C(=C\c1ccc(Cl)cc1)c1nc2ccccc2o1	-	?	-	-	-	?
O=C(N/N=C/c1cc([N+](=O)[O-])ccc1O)C1CC1	.	-	-	-	-	18µM
O=C(COc1ccccc1Cl)NC(=O)NC1CCCCC1	.	?	-	-	-	?
CCCCc1ccc(NC(=S)NCC2CCCO2)cc1 (stereo not given)	-	?	-	-	-	-
COc1ccc(-c2cc(C(=O)OCC(=O)NC3CC3)c3ccccc3n2)cc1OC	.	.	-	.	.	?
CCOc1ccc(C(=O)NC(Cc2ccccc2)C(=O)OC)cc1 (stereo not given)	-	4.8µM	-	?	-	?
O=C(Nc1ccsc1C(=O)O)c1cccc(Oc2ccccc2)c1	.	0.757µM	?	0.891µM	1.78µM	?
NS(=O)(=O)c1ccc(NC(=O)COC(=O)COc2cccc(C(F)(F)F)c2)cc1	.	13.5µM	-	-	-	-
COc1ccccc1CC(=O)Nc1ccc(NC(=O)c2cccs2)cc1	.	-	-	-	-	-
CCc1ccc(NC(=O)C(=O)NCC2CCCO2)cc1 (stereo not given)	11µM	?	-	1.4µM	3.5µM	?
Cc1ccc(-c2nnc(-c3ccc4c(c3)OCO4)o2)cc1	11µM	1.3µM	6.5µM	0.71µM	1µM	?
COc1ccc(C(=O)COC(=O)c2ccco2)cc1	-	1.1µM	?	-	?	?
Cc1ccc(S(=O)(=O)N2CCOCC2)cc1C(=O)OCC(=O)N(Cc1ccccc1)C(C)C	.	-	-	-	-	21µM
CC(=O)c1sc(NC(=O)c2ccc3c(c2)OCO3)nc1C	.	4.8µM	10µM	3.5µM	2.5µM	?
CN(C)c1cc(N/N=C/c2ccc(Cl)cc2)nc(N(C)C)n1	-	-	-	-	-	?
CN(C)c1ccc(-c2noc(C3CC(=O)N(c4ccc5c(c4)OCCO5)C3)n2)cc1 (stereo not given)	.	-	.	.	.	.
COc1ccc(C(=O)C2CCCN(C(=O)Cn3nc(C)cc3C)C2)cc1F (stereo not given)	.	-	-	-	-	-
COc1ccc(-c2cn(Cc3ccc4ccccc4c3)nn2)cc1	.	-	-	-	-	?
Cc1ccc(S(=O)(=O)Nc2ccc(O)c3cccnc23)cc1	.	-	-	-	-	18µM
CCC1(c2ccc(Cl)cc2)NC(=S)N(c2ccc(C)cc2)N1 (stereo not given)	-	16.9µM	?	-	-	?
CC(=C\c1ccccc1)/C=C1/SC(=S)N(CCC(=O)O)C1=O	.	21µM	-	-[1.84 µM]	-	?
CCOc1cc(/C=C2\CCC/C(=C\c3cc(Cl)c(O)c(OCC)c3)C2=O)cc(Cl)c1O	-	-	-	-	-	6.5µM
SMILES	SMN2 splice up	FLuc counter	ELG1 genotoxic	Rab9 prom act	NPC1 promoter act	ELG1 repair inh
COCc1c(C(=O)Nc2ccc3nc(N4CCOCC4)sc3c2)oc2ccccc12	.	.	-	-	-	13µM
CCN1CCN(Cc2ccc3c(c2)Cc2ccccc2-3)CC1	-	-	-	-	-	-
COc1ccc(/C=C2\SC(=O)N(CCNC(=O)Cn3[nH]c(=O)c4ccccc4c3=O)C2=O)cc1	.	.	-	.	.	-
CCOC(=O)C1C(=O)C=C(c2ccc(C)cc2)CC1c1ccco1 (stereo not given)	-	12µM	-	-	-	-
O=C(O)Cn1c(=O)n(Cc2ccccc2)c2ccccc21	.	-	-	-	-	-
O=C(Nc1ccccc1NC(=O)c1ccc(F)cc1)c1ccc(F)cc1	.	-	-	-	-	-
O=C(O)c1ccc(N/N=C/c2ccc(-c3ccc(Cl)cc3Cl)o2)cc1	.	0.95µM	?	-	?	?
CCCCc1ccc(NC(=O)Nc2cc(C)nn2C)cc1	.	?	-	-	-	4.1µM
